Assay results published in PubChem BioAssay.
Calls of active or inactive are those of the source.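 How the source made its calls, unless noted: active means fluorescence slope higher than the sample average by over 3 SD (cut at about -0.22 in these data, passing the limit was not always enough); inactive means the rest.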

Legend:
[1] = inhibitors of TNFa-induced NFkB p65 translocation, primary screen, imaging, HUVEC, MLSMR starter and 10KST1 sets (AID 438;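 active means inhibition above 20% together with a positive visual image hit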;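 further: compound added about 3h40 before a 20 min TNFalpha stimulation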;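 on inhibition: signal is the nuclear over cytoplasmic p65 intensity ratio per well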); settings: HUVEC TNFa-induced p65 nuclear translocation; cell count: measured here: nuclei count (cytotoxicity indicator), at 2.08 µM; inhibition: at 2 µM, stronger effect = higher value, 0% TNFa-plus-vehicle, 100% no-TNFa wells
[2] = inhibitors of mutant huntingtin aggregation, primary screen, imaging, exon1htt(103Q)mCFP cells, high-content imaging (AID 483;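 active means visual image review flags a hit and inhibition of aggregation exceeds 20%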;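 further: compound exposure lasted 3 days before fixation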;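 on nuclei count: percent of the per-plate median nuclei count of sample wells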); settings: exon1htt(103Q)mCFP cell line, aggregate imaging, at 2 µM; inhibition of aggregation: stronger effect = higher value; nuclei count: measured here: cell count, toxicity
[3] = inhibitors of E-selectin induction by TNFa, primary screen, imaging, HUVEC, immunofluorescence, MLSMR starter and 10KST1 sets (AID 487;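 active means visually confirmed hit in the image check and inhibition above 20%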;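 on inhibition: signal is fraction of cell area covered by stained E-selectin grains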;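 on nuclei count: 100% = median nuclei count of all wells on the same plate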); settings: HUVEC TNFalpha-induced E-selectin immunofluorescence imaging, at 2 µM; inhibition: stronger effect = higher value; nuclei count: measured here: cell number, toxicity
[4] = target: Voltage-gated potassium channel subunit beta-2 (Rattus norvegicus) (UniProt P62483); experiment: KvBeta enzyme negative modulators, primary screen, biochemical, NADPH fluorescence (AID 622); settings: recombinant KvBeta, 4-cyanobenzaldehyde reduction, at 10 µM, stronger effect = higher value;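 further: slope of raw intensity against log time taken from 70 to 1610 s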
[5] = target: Voltage-gated potassium channel subunit beta-2 (Rattus norvegicus) (UniProt P62483); experiment: KvBeta positive modulators, primary screen, biochemical, NADPH fluorescence (AID 623;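 active means NADPH fluorescence slope more negative than the mean of all samples by about 3 SD, 99.7% confidence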;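 further: fluorescence intensity change per second fitted from 20 to 320 s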); settings: Recombinant KvBeta, NADPH fluorescence decrease slope, 10 min; at 10 µM; stronger effect = lower value
[6] = target: Alpha-2C adrenergic receptor (Homo sapiens) (UniProt P18825); experiment: modulators of alpha2C/GIRK thallium flux, primary screen, cell-based, HEK293 alpha2C/GIRK1/2 (AID 624;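 active means fluorescence slope after compound addition differing from the mean of all screened samples at 99.7% confidence, in either direction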;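 further: slope of fluorescence ratio to pre-addition baseline per second over 15 to 24 s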); settings: thallium flux BTC fluorescence, at 10 µM, actives lie on both sides
[7] = inhibitors of Sendai virus-induced IRF3 signaling, primary screen, TLR/RLR signaling modifier project, cell-based, Sendai virus stimulus, luciferase, 10K MLSCN set (AID 602276;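 active means inhibition at or above 50% at 10 µM; inactive means inhibition below 50%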;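 further: firefly luciferase from ISG56 promoter only with Renilla not read in this screen; 0% = Sendai virus plus DMSO and 100% = medium plus DMSO without virus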); settings: HEK293 RL24 IRF3 luciferase reporter, at 10 µM, stronger effect = higher value
[8] = inhibitors of poly I:C-induced TLR3 signaling, primary screen, cell-based, poly I:C stimulus, luciferase, 10K MLSCN set (AID 602277;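 active means inhibition of the reporter signal at or above 50%; inactive means inhibition below 50%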); settings: HEK293-TLR3 RL24 IRF3 luciferase reporter, at 10 µM, stronger effect = higher value

Chain of Alpha-2C adrenergic receptor (Homo sapiens) (P18825 whole entry, looked up): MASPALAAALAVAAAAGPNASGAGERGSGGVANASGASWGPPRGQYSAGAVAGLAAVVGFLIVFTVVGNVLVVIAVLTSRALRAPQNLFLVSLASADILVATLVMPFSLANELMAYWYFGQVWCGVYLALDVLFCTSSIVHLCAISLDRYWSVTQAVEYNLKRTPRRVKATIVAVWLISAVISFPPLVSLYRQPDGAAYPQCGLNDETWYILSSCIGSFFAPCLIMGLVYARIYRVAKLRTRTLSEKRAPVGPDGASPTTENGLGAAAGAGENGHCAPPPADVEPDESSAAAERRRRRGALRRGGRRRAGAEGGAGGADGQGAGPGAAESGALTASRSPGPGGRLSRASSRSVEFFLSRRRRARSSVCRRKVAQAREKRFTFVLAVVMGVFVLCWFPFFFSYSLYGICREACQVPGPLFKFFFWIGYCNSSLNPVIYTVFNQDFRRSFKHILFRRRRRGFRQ
Chain of Voltage-gated potassium channel subunit beta-2 (Rattus norvegicus) (P62483 whole entry, looked up): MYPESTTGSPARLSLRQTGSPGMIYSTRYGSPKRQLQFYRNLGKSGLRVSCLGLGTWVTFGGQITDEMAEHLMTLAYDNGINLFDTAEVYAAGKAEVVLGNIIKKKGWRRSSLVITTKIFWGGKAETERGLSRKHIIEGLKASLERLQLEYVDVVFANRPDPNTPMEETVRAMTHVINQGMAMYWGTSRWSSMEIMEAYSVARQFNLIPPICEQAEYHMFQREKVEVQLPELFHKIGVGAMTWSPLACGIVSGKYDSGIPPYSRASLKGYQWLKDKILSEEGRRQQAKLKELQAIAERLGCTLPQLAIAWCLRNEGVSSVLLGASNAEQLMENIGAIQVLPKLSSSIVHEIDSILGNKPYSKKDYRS

## CCc1nnc(NC(=O)c2ccc(S(=O)(=O)NCC(C)C)cc2)s1
[1]
  cell count: 494
  inhibition: -4.1% (inactive)
[2]
  inhibition of aggregation: -18.5% (inactive)
  nuclei count: 100%
[3]
  inhibition: -73.7% (inactive)
  nuclei count: 210%
[4]
  fluorescence slope: -0.491 (inactive)
[5]
  NADPH fluorescence slope: -3.9e-05 (inactive)
[6]
  slope: 0.00682 (inactive)
[7]
  inhibition: -15.9% (inactive)
[8]
  inhibition: -61.5% (inactive)

## O=c1oc2ccccc2c(O)c1CN1CCCCC1
[1]
  cell count: 361
  inhibition: 2.9% (inactive)
[2]
  inhibition of aggregation: 4.9% (inactive)
  nuclei count: 48.1%
[3]
  inhibition: -83.3% (inactive)
  nuclei count: 117%
[4]
  fluorescence slope: -0.407 (inactive)
[5]
  NADPH fluorescence slope: -6.8e-05 (inactive)
[6]
  slope: 0.00535 (inactive)
[7]
  inhibition: 15.4% (inactive)
[8]
  inhibition: 8.62% (inactive)

## O=C1C2C3C=CC(C3=C3CCCCC3)C2C(=O)N1c1ccccc1 (centres undefined)
[1]
  cell count: 512
  inhibition: -10.1% (inactive)
[2]
  inhibition of aggregation: 3.7% (inactive)
  nuclei count: 104%
[3]
  inhibition: -29.2% (inactive)
  nuclei count: 103%
[4]
  fluorescence slope: -0.61 (inactive)
[5]
  NADPH fluorescence slope: -3.9e-06 (inactive)
[6]
  slope: 0.00655 (inactive)
[7]
  inhibition: 12.4% (inactive)
[8]
  inhibition: 16% (inactive)

## CCOc1ccccc1C1CC(=O)Nc2cc3c(cc21)OCO3 (centres undefined)
[1]
  cell count: 266
  inhibition: 14.4% (inactive)
[2]
  inhibition of aggregation: -18.8% (inactive)
  nuclei count: 86.9%
[3]
  inhibition: -9.8% (inactive)
  nuclei count: 98.7%
[4]
  fluorescence slope: -0.38 (inactive)
[5]
  NADPH fluorescence slope: -4.6e-05 (inactive)
[6]
  slope: 0.00457 (inactive)
[7]
  inhibition: 3.25% (inactive)
[8]
  inhibition: 40.2% (inactive)

## Oc1ccc(C=Nc2cccc3ncccc23)c(O)c1
[1]
  cell count: 682
  inhibition: -40.5% (inactive)
[2]
  inhibition of aggregation: -10% (inactive)
  nuclei count: 111%
[3]
  inhibition: -138% (inactive)
  nuclei count: 118%
[4]
  fluorescence slope: -0.483 (inactive)
[5]
  NADPH fluorescence slope: -2.5e-05 (inactive)
[6]
  slope: 0.00472 (inactive)
[7]
  inhibition: 11.3% (inactive)
[8]
  inhibition: 17.3% (inactive)

## O=C(Nc1ccc(F)cc1)NC1CCN(Cc2nnnn2Cc2ccco2)CC1
[1]
  cell count: 849
  inhibition: 0% (inactive)
[2]
  inhibition of aggregation: -19.5% (inactive)
  nuclei count: 94.3%
[3]
  inhibition: -2.9% (inactive)
  nuclei count: 113%
[4]
  fluorescence slope: -0.501 (inactive)
[5]
  NADPH fluorescence slope: -4.4e-05 (inactive)
[6]
  slope: 0.00571 (inactive)
[7]
  inhibition: -9.98% (inactive)
[8]
  inhibition: 0.354% (inactive)

## CC(=O)NC1(C(F)(F)F)NC(=O)N(CC(C)C)C1=O (centres undefined)
[1]
  cell count: 359
  inhibition: 4% (inactive)
[2]
  inhibition of aggregation: -8.3% (inactive)
  nuclei count: 97.6%
[3]
  inhibition: -30.2% (inactive)
  nuclei count: 101%
[4]
  fluorescence slope: -0.5 (inactive)
[5]
  NADPH fluorescence slope: 2e-05 (inactive)
[6]
  slope: 0.00596 (inactive)
[7]
  inhibition: -14.7% (inactive)
[8]
  inhibition: 14% (inactive)

## Cc1cc(S(=O)(=O)N(Cc2ccccc2)Cc2ccc(N(C)C)cc2)ccc1-n1cnnn1
[1]
  cell count: 793
  inhibition: 3.3% (inactive)
[2]
  inhibition of aggregation: -7.8% (inactive)
  nuclei count: 94.8%
[3]
  inhibition: -58.8% (inactive)
  nuclei count: 130%
[4]
  fluorescence slope: -0.293 (inactive)
[5]
  NADPH fluorescence slope: -5.5e-05 (inactive)
[6]
  slope: 0.00447 (inactive)
[7]
  inhibition: 15.7% (inactive)
[8]
  inhibition: 36.4% (inactive)

## Cc1noc(/C=C/N(C)C)c1S(=O)(=O)N1CCCC(C(=O)N2CCCCC2)C1 (centres undefined)
[1]
  cell count: 709
  inhibition: 9.1% (inactive)
[2]
  inhibition of aggregation: -0.1% (inactive)
  nuclei count: 80.5%
[3]
  inhibition: -79.5% (inactive)
  nuclei count: 117%
[4]
  fluorescence slope: -0.516 (inactive)
[5]
  NADPH fluorescence slope: -3.8e-05 (inactive)
[6]
  slope: 0.00526 (inactive)
[7]
  inhibition: 7.18% (inactive)
[8]
  inhibition: 28.7% (inactive)

## O=C(c1ccco1)N1CCN(c2nc(C(F)(F)F)nc3c2nnn3Cc2ccccc2)CC1
[1]
  cell count: 534
  inhibition: -2.5% (inactive)
[2]
  inhibition of aggregation: -6.6% (inactive)
  nuclei count: 87.1%
[3]
  inhibition: -10.1% (inactive)
  nuclei count: 103%
[4]
  fluorescence slope: -0.484 (inactive)
[5]
  NADPH fluorescence slope: -5.9e-05 (inactive)
[6]
  slope: 0.00661 (inactive)
[7]
  inhibition: 3.06% (inactive)
[8]
  inhibition: -42% (inactive)

## O=C(c1ccco1)N1CCN(S(=O)(=O)c2ccc(C3CCCCC3)cc2)CC1
[1]
  cell count: 400
  inhibition: 7.2% (inactive)
[2]
  inhibition of aggregation: -1.8% (inactive)
  nuclei count: 102%
[3]
  inhibition: -44.9% (inactive)
  nuclei count: 109%
[4]
  fluorescence slope: -0.501 (inactive)
[5]
  NADPH fluorescence slope: -3.8e-05 (inactive)
[6]
  slope: 0.00443 (inactive)
[7]
  inhibition: -0.0986% (inactive)
[8]
  inhibition: -28.6% (inactive)

## CCCCOC(=O)C1=C(C)Nc2ncnn2C1c1cccc(OC)c1OC (centres undefined)
[1]
  cell count: 655
  inhibition: 12.8% (inactive)
[2]
  inhibition of aggregation: -20.9% (inactive)
  nuclei count: 113%
[3]
  inhibition: -71.2% (inactive)
  nuclei count: 111%
[4]
  fluorescence slope: -0.403 (inactive)
[5]
  NADPH fluorescence slope: -4e-05 (inactive)
[6]
  slope: 0.00417 (inactive)
[7]
  inhibition: 12.8% (inactive)
[8]
  inhibition: 9.22% (inactive)

## Cc1ccc(C)n1-n1c(C)nc2sc(-c3ccccc3)cc2c1=O
[1]
  cell count: 419
  inhibition: -0.6% (inactive)
[2]
  inhibition of aggregation: -8.2% (inactive)
  nuclei count: 85.3%
[3]
  inhibition: -143% (inactive)
  nuclei count: 109%
[4]
  fluorescence slope: -0.363 (inactive)
[5]
  NADPH fluorescence slope: 3.8e-06 (inactive)
[6]
  slope: 0.00611 (inactive)
[7]
  inhibition: -68% (inactive)
[8]
  inhibition: -272% (inactive)

## O=C(CSc1nnnn1C1CCCC1)NCc1ccc2c(c1)OCO2
[1]
  cell count: 816
  inhibition: -13.2% (inactive)
[2]
  inhibition of aggregation: 3% (inactive)
  nuclei count: 87.9%
[3]
  inhibition: -15.5% (inactive)
  nuclei count: 138%
[4]
  fluorescence slope: -0.475 (inactive)
[5]
  NADPH fluorescence slope: -4.8e-05 (inactive)
[6]
  slope: 0.00594 (inactive)
[7]
  inhibition: 1% (inactive)
[8]
  inhibition: 22.3% (inactive)

## CC1(C)CC(=O)CC(C)(C)N1OC(=O)c1ccccn1
[1]
  cell count: 362
  inhibition: 1% (inactive)
[2]
  inhibition of aggregation: -6.4% (inactive)
  nuclei count: 97.7%
[3]
  inhibition: -4.9% (inactive)
  nuclei count: 102%
[4]
  fluorescence slope: -0.495 (inactive)
[5]
  NADPH fluorescence slope: 2e-05 (inactive)
[6]
  slope: 0.00619 (inactive)
[7]
  inhibition: -2.81% (inactive)
[8]
  inhibition: 25.3% (inactive)

## COc1ccccc1NC(=O)NC1(C(=O)N2CCC(O)CC2)CCCCC1
[1]
  cell count: 242
  inhibition: 3.9% (inactive)
[2]
  inhibition of aggregation: 16.6% (inactive)
  nuclei count: 79.3%
[3]
  inhibition: 1.6% (inactive)
  nuclei count: 94%
[4]
  fluorescence slope: -0.605 (inactive)
[5]
  NADPH fluorescence slope: 1.9e-06 (inactive)
[6]
  slope: 0.00897 (inactive)
[7]
  inhibition: -0.183% (inactive)
[8]
  inhibition: 2.89% (inactive)

## COc1cccc(NC(=O)N2CCC(N3CCCCC3)CC2)c1
[1]
  cell count: 369
  inhibition: 5.2% (inactive)
[2]
  inhibition of aggregation: 7.2% (inactive)
  nuclei count: 105%
[3]
  inhibition: -124% (inactive)
  nuclei count: 119%
[4]
  fluorescence slope: -0.582 (inactive)
[5]
  NADPH fluorescence slope: 2.5e-05 (inactive)
[6]
  slope: 0.00728 (inactive)
[7]
  inhibition: 15.9% (inactive)
[8]
  inhibition: 26.1% (inactive)

## Cc1ccc(-c2nc(N)n(C(=O)c3cccnc3)n2)cc1
[1]
  cell count: 359
  inhibition: 5.5% (inactive)
[2]
  inhibition of aggregation: -19.9% (inactive)
  nuclei count: 113%
[3]
  inhibition: -110% (inactive)
  nuclei count: 109%
[4]
  fluorescence slope: -0.339 (inactive)
[5]
  NADPH fluorescence slope: -5.3e-06 (inactive)
[6]
  slope: 0.00801 (inactive)
[7]
  inhibition: 0.795% (inactive)
[8]
  inhibition: 22.5% (inactive)

## Cc1onc(-c2ccccc2)c1C(=O)N1CCOCC1
[1]
  cell count: 619
  inhibition: -3.5% (inactive)
[2]
  inhibition of aggregation: -7.5% (inactive)
  nuclei count: 113%
[3]
  inhibition: -39.2% (inactive)
  nuclei count: 106%
[4]
  fluorescence slope: -0.327 (inactive)
[5]
  NADPH fluorescence slope: 7.5e-06 (inactive)
[6]
  slope: 0.00368 (inactive)
[7]
  inhibition: 12.5% (inactive)
[8]
  inhibition: 20.9% (inactive)
